Results as given in PubChem BioAssay.
Several values for one entry are separate records, joined by “and”; a condition that tells them apart may be missing. Identical values can stand only once. Activity calls are given as the source filed them. Unless noted, the rule behind the calls is not given here.

Key:
[1] = hESC survival regulators, cell-based (AID 493140); details: human embryonic stem cell survival screen; stronger effect = higher value;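 note: cells exposed to compounds for four days before counting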
[2] = system: Aerobactin synthetase IucA (Klebsiella pneumoniae); assay: IucA aerobactin synthetase inhibitors, biochemical, Tocris library, absorbance (AID 1345561); details: purified IucA enzyme assay, absorbance (OD) read-out; stronger effect = lower value;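 tested at 8 µM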;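 note: 100% = enzyme without compound and 0% = no enzyme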
[3] = sensitizers of A549 cells to miR-34 induction, primary screen, imaging, A549 dox-inducible miR-34, nuclei and caspase counts (AID 1347080;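 active = compounds whose cell count with miR-34 switched on is under 0.7 times the count with it off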); details: A549 miR-34 inducible, Hoechst nuclei count, 48 h
[4] = inhibitors of Cryptococcus chitosan production, flow cytometry, Cibacron Brilliant Red staining (AID 1347148); details: Cryptococcus neoformans chitosan, stronger effect = lower value; at 10 µM unless noted;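 note: compound exposure lasted three days at 37 degrees C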
[5] = survival rescue of mitochondrial mutant cells in low glucose, primary screen, MELAS cybrids, Rieske KO mouse fibroblasts, CellTiter-Glo (AID 1508586;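 active = mean z-score across replicates of 1.96 or higher in either the MELAS or the Rieske mutant cell line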;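 note: z relative to plate mean and SD of compound and empty wells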)
[6] = viability rescue of complex I mutant cybrids, primary screen, cell-based, galactose medium, ATP luminescence (AID 1645843;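 active = z-score of at least 1.8 in each of two replicates, scored against plate mean and spread of sample wells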;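 note: positive z means more ATP and so rescue of galactose-driven cybrid death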); details: complex I mutant cybrid cells, 72 h, stronger effect = higher value
[7] = modifiers of HSF1 nuclear foci, imaging, Selleck Cancer Library (AID 1347162; in the data active = plate-normalised HSF1 focus index below about 0.46); details: human cells, at 10 µM; SSMD: measured here: HSF1 foci SSMD mean; cell count: measured here: cell number; plate-normalised HSF1 focus index: stronger effect = lower value
[8] = ovarian cancer cell viability with rucaparib, profiling panel, oncology-focused library, rucaparib conditional (AID 1508598;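 active = normalized viability below 100% at a tested concentration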); details: patient-derived ovarian cancer cells, CellTiter-Glo viability, 144 h, stronger effect = lower value
[9] = circadian clock period modulators, cell-based, LOPAC library, luminescence reporter (AID 2774); details: circadian reporter cells, at 7 µM, actives lie on both sides;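 note: values are relative to mean of DMSO wells on each plate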
[10] = system: Hepatitis C virus NS3 helicase; assay: HCV NS3 helicase inhibitors, primary screen, biochemical, fluorescence polarization, LOPAC1280 library (AID 687035; in the data active = inhibition above about 37%); details: Purified HCV NS3 helicase, Cy5-dT15 ssDNA binding fluorescence polarization; stronger effect = higher value; concentration not given here
[11] = Cy5 fluorescence quenching or enhancement artefacts, artefact control for HCV NS3 helicase inhibitor project, biochemical, LOPAC1280 (AID 687037); details: Cy5-DNA-NS3h complex fluorescence interference counterscreen
[12] = phospholipid biosynthesis inhibitors in animal cells, primary screen, cell-based, LOPAC library, screen 4 (AID 1347384); details: phospholipid biosynthesis inhibition screen, at 10 µM
[13] = target: Mitogen-activated protein kinase 7 (Homo sapiens) (UniProt Q13164); assay: ERK5 transactivation activators in reporter cells, primary screen, cell-based, HTS (AID 1508626;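 active = luciferase signal above three times the same-plate solvent-only control wells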;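 note: luciferase driven by Gal4-ERK5 fusion binding five Gal4 sites before minimal TATA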); details: HeLa Gal4-ERK5 transactivation, 18 h, at 5 µM, stronger effect = higher value
[14] = liver-stage malaria parasite growth inhibition, primary screen, cell-based, HepG2, luciferase luminescence, HepG2 viability (AID 624349; in the data active = parasite load remaining mostly below about 12%, no sharp cut-off; inactive = mostly above about 10%;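 note: 100% = mean of DMSO negative control wells on the same plate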); details: P. berghei liver stage in HepG2, luciferase luminescence, concentration not given here; parasite load remaining: stronger effect = lower value; viability: measured here: HepG2 viability without parasites
[15] = stronger effect = lower value, cell number ratio, induced over uninduced
[16] = measured here: relative caspase fold change +Dox/-Dox
[17] = measured here: total cells with miR-34 induction, stronger effect = lower value
[18] = measured here: total cells without miR-34 induction
[19] = MELAS cybrid survival, CellTiter-Glo 48 h, stronger effect = higher value
[20] = Rieske KO mouse fibroblast survival, CellTiter-Glo 72 h

Mitogen-activated protein kinase 7 (Homo sapiens), sequence (Q13164 whole entry, looked up, the tested form may be a part): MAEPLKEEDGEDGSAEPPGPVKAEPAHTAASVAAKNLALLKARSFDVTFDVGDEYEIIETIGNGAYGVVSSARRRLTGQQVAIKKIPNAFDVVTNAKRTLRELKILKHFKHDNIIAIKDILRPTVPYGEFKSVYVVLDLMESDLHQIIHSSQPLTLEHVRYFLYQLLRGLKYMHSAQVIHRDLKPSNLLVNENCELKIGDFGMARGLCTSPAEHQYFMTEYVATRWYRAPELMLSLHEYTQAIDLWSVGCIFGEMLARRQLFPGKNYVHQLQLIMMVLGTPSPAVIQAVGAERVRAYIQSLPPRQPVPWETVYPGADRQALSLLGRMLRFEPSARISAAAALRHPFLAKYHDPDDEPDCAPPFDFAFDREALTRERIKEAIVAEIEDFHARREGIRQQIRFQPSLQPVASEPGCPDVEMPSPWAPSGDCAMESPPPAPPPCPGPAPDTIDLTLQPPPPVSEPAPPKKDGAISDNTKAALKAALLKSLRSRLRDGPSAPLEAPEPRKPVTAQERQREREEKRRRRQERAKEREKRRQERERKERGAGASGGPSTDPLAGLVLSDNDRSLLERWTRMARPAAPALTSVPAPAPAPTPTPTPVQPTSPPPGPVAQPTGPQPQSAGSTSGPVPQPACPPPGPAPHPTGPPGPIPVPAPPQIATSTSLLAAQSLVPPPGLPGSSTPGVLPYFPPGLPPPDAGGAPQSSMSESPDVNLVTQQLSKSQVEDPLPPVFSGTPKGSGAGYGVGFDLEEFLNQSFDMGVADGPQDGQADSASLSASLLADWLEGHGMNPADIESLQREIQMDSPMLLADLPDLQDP

## Cc1ccc(-c2nn(C(C)(C)C)c3ncnc(N)c23)cc1
[1]
  survival: 82.2 (inactive)
[2]
  remaining activity: 109% (inactive)
[3]; [15]
  fold change: 1.15 (inactive) and 0.969 (inactive) and 1.02 (inactive)
[3]; [16]
  fold change: 0.8 and 0.845 and 0.764
[3]; [17]
  cell count: 850 and 2400 and 3230
[3]; [18]
  cell count: 738 and 2480 and 3170
[4]
  fold fluorescence: 12.9 [at 177.7 µM] (inactive)
[5]; [19]
  z-score: 0.565 (inactive)
[5]; [20]
  z-score: -0.238
[6]
  z-score: 0.19 (inactive)

## CC(NC(=O)c1ccccc1N=Cc1c(O)ccc2ccccc12)c1ccccc1 (stereo unspecified)
[2]
  remaining activity: 102% (inactive)
[3]; [15]
  fold change: 0.954 (inactive) and 0.917 (inactive)
[3]; [16]
  fold change: 0.477 and 1.5
[3]; [17]
  cell count: 7190 and 7160
[3]; [18]
  cell count: 7540 and 7810
[7]
  SSMD: 1.72
  cell count: 7320
  plate-normalised HSF1 focus index: 1.11 (inactive)
[5]; [19]
  z-score: -0.168 (inactive)
[5]; [20]
  z-score: -0.189
[8]; at 0.000305 µM, OCI-C5x cells, with rucaparib 10 µM, 100% = cells with rucaparib alone
  viability: 111% (inactive)
[8]; at 0.000305 µM, OCI-C5x cells, without rucaparib
  viability: 99.9% (active)
[8]; at 0.000305 µM, OCI-P5x cells, with rucaparib 20 µM, 100% = cells with rucaparib alone
  viability: 102% (inactive)
[8]; at 0.000305 µM, OCI-P5x cells, without rucaparib
  viability: 90.3% (active)
[8]; at 0.00122 µM, OCI-C5x cells, with rucaparib 10 µM, 100% = cells with rucaparib alone
  viability: 122% (inactive)
[8]; at 0.00122 µM, OCI-C5x cells, without rucaparib
  viability: 121% (inactive)
[8]; at 0.00122 µM, OCI-P5x cells, with rucaparib 20 µM, 100% = cells with rucaparib alone
  viability: 103% (inactive)
[8]; at 0.00122 µM, OCI-P5x cells, without rucaparib
  viability: 95.7% (active)
[8]; at 0.00488 µM, OCI-C5x cells, with rucaparib 10 µM, 100% = cells with rucaparib alone
  viability: 119% (inactive)
[8]; at 0.00488 µM, OCI-C5x cells, without rucaparib
  viability: 126% (inactive)
[8]; at 0.00488 µM, OCI-P5x cells, with rucaparib 20 µM, 100% = cells with rucaparib alone
  viability: 106% (inactive)
[8]; at 0.00488 µM, OCI-P5x cells, without rucaparib
  viability: 96.5% (active)
[8]; at 0.0195 µM, OCI-C5x cells, with rucaparib 10 µM, 100% = cells with rucaparib alone
  viability: 121% (inactive)
[8]; at 0.0195 µM, OCI-C5x cells, without rucaparib
  viability: 119% (inactive)
[8]; at 0.0195 µM, OCI-P5x cells, with rucaparib 20 µM, 100% = cells with rucaparib alone
  viability: 114% (inactive)
[8]; at 0.0195 µM, OCI-P5x cells, without rucaparib
  viability: 100% (active)
[8]; at 0.0781 µM, OCI-C5x cells, with rucaparib 10 µM, 100% = cells with rucaparib alone
  viability: 112% (inactive)
[8]; at 0.0781 µM, OCI-C5x cells, without rucaparib
  viability: 119% (inactive)
[8]; at 0.0781 µM, OCI-P5x cells, with rucaparib 20 µM, 100% = cells with rucaparib alone
  viability: 108% (inactive)
[8]; at 0.0781 µM, OCI-P5x cells, without rucaparib
  viability: 102% (inactive)
[8]; at 0.313 µM, OCI-C5x cells, with rucaparib 10 µM, 100% = cells with rucaparib alone
  viability: 116% (inactive)
[8]; at 0.313 µM, OCI-C5x cells, without rucaparib
  viability: 118% (inactive)
[8]; at 0.313 µM, OCI-P5x cells, with rucaparib 20 µM, 100% = cells with rucaparib alone
  viability: 108% (inactive)
[8]; at 0.313 µM, OCI-P5x cells, without rucaparib
  viability: 104% (inactive)
[8]; at 1.25 µM, OCI-C5x cells, with rucaparib 10 µM, 100% = cells with rucaparib alone
  viability: 116% (inactive)
[8]; at 1.25 µM, OCI-C5x cells, without rucaparib
  viability: 126% (inactive)
[8]; at 1.25 µM, OCI-P5x cells, with rucaparib 20 µM, 100% = cells with rucaparib alone
  viability: 115% (inactive)
[8]; at 1.25 µM, OCI-P5x cells, without rucaparib
  viability: 109% (inactive)
[8]; at 5 µM, OCI-C5x cells, with rucaparib 10 µM, 100% = cells with rucaparib alone
  viability: 105% (inactive)
[8]; at 5 µM, OCI-C5x cells, without rucaparib
  viability: 143% (inactive)
[8]; at 5 µM, OCI-P5x cells, with rucaparib 20 µM, 100% = cells with rucaparib alone
  viability: 112% (inactive)
[8]; at 5 µM, OCI-P5x cells, without rucaparib
  viability: 108% (inactive)
[6]
  z-score: 0.205 (inactive)

## S=C(S)OC1CC2CC1C1CCCC21 (stereo unspecified)
[9]
  period change: -0.18 h (inactive)
[10]
  inhibition: -2% (inactive)
[11]
  fluorescence ratio (interference): 1 (inactive)
[2]
  remaining activity: 120% (inactive)
[3]; [15]
  fold change: 0.999 (inactive) and 0.847 (inactive) and 0.975 (inactive)
[3]; [16]
  fold change: 0.874 and 0.927 and 0.9
[3]; [17]
  cell count: 10600 and 4560 and 8830
[3]; [18]
  cell count: 10600 and 5380 and 9060
[4]
  fold fluorescence: 5.66 [at 187.6 µM] (inactive)
[12]
  outcome: inactive
[6]
  z-score: -0.025 (inactive) and -0.095 (inactive)

## CCSC(=N)N
[9]
  period change: 0.115 h (inactive)
[10]
  inhibition: -2% (inactive)
[11]
  fluorescence ratio (interference): 1 (inactive)
[2]
  remaining activity: 116% (inactive)
[3]; [15]
  fold change: 1.03 (inactive) and 0.939 (inactive) and 0.949 (inactive)
[3]; [16]
  fold change: 0.74 and 0.98 and 1.59
[3]; [17]
  cell count: 10300 and 5940 and 9910
[3]; [18]
  cell count: 10000 and 6330 and 10400
[12]
  outcome: inactive
[13]
  luciferase signal: 16 AU (inactive)
[6]
  z-score: 0.125 (inactive) and 0.13 (inactive)

## CCCCCCCCCCCCC/C=C/[C@@H](O)[C@H](CO)NC(C)=O
[1]
  survival: 95 (inactive)
[2]
  remaining activity: 114% (inactive)
[3]; [15]
  fold change: 0.919 (inactive) and 1.02 (inactive) and 0.95 (inactive)
[3]; [16]
  fold change: 1.09 and 0.67 and 0.924
[3]; [17]
  cell count: 5360 and 6170 and 8250
[3]; [18]
  cell count: 5840 and 6040 and 8680
[4]
  fold fluorescence: 5.52 (inactive)
[6]
  z-score: -1.23 (inactive)

## Oc1cc2c(cc1O)C(c1ccccc1)CNCC2 (stereo unspecified)
[9]
  period change: 0.125 h (inactive)
[10]
  inhibition: -3% (inactive)
[11]
  fluorescence ratio (interference): 1 (inactive)
[2]
  remaining activity: 113% (inactive)
[3]; [15]
  fold change: 0.993 (inactive) and 0.954 (inactive)
[3]; [16]
  fold change: 1.37 and 0.889
[3]; [17]
  cell count: 10500 and 10200
[3]; [18]
  cell count: 10600
[12]
  outcome: inactive
[13]
  luciferase signal: 44 AU (inactive)
[6]
  z-score: 0.58 (inactive) and 0.48 (inactive)

## NC(=O)CNCCC(c1ccccc1)c1ccccc1
[9]
  period change: -0.275 h (inactive)
[10]
  inhibition: 0% (inactive)
[11]
  fluorescence ratio (interference): 1.1 (inactive)
[2]
  remaining activity: 72.6% (inactive)
[3]; [15]
  fold change: 0.993 (inactive) and 0.866 (inactive)
[3]; [16]
  fold change: 1.46 and 1.33
[3]; [17]
  cell count: 9880 and 8250
[3]; [18]
  cell count: 9950 and 9520
[12]
  outcome: inactive
[6]
  z-score: -0.185 (inactive) and 0.085 (inactive)

## C=CCN1CCc2cc(O)c(O)cc2C(c2ccccc2)C1 (stereo unspecified)
[9]
  period change: 0.045 h (inactive)
[10]
  inhibition: -4% (inactive)
[11]
  fluorescence ratio (interference): 0.9 (inactive)
[2]
  remaining activity: 113% (inactive)
[3]; [15]
  fold change: 0.956 (inactive) and 0.974 (inactive)
[3]; [16]
  fold change: 1.26 and 0.531
[3]; [17]
  cell count: 10300 and 8820
[3]; [18]
  cell count: 10700 and 9060
[12]
  outcome: inactive
[6]
  z-score: -1.29 (inactive) and -0.785 (inactive)

## CC(C)NC[C@H](O)COc1ccc(CC(N)=O)cc1
[9]
  period change: -0.06 h (inactive)
[14]
  parasite load remaining: 111% (inactive)
  viability: 102%
[10]
  inhibition: -2% (inactive)
[11]
  fluorescence ratio (interference): 1 (inactive)
[2]
  remaining activity: 87% (inactive)
[3]; [15]
  fold change: 1.04 (inactive) and 0.889 (inactive) and 0.97 (inactive)
[3]; [16]
  fold change: 1.51 and 1.14 and 0.697
[3]; [17]
  cell count: 7050 and 9340 and 9400
[3]; [18]
  cell count: 6770 and 10500 and 9690
[12]
  outcome: inactive
[5]; [19]
  z-score: -0.419 (inactive)
[5]; [20]
  z-score: -1.01
[6]
  z-score: 0.305 (inactive) and -0.32 (inactive)

## CC(C)(C)c1ccc(S(=O)(=O)/C=C/C#N)cc1
[9]
  period change: -0.05 h (inactive)
[10]
  inhibition: -4% (inactive)
[11]
  fluorescence ratio (interference): 0.9 (inactive)
[2]
  remaining activity: 114% (inactive)
[3]; [15]
  fold change: 0.996 (inactive) and 0.965 (inactive)
[3]; [16]
  fold change: 0.975 and 1.39
[3]; [17]
  cell count: 4040 and 1980
[3]; [18]
  cell count: 4060 and 2060
[7]
  SSMD: -5.26
  cell count: 6870
  plate-normalised HSF1 focus index: 0.733 (inactive)
[12]
  outcome: inactive
[6]
  z-score: -1.5 (inactive) and -1.04 (inactive)
